EPAC1 antagonist: blocks human EPAC1 exchange factor. EPAC1 GEF assay, Rap1b-BODIPY-GDP exchange fluorescence. Potency, µM (doses to about 115 µM), inactives show top-dose activity change, negative = inhibition, usual class: inhibitors. 360,000 tested, 0.14% active. AID 720709;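 note: plate controls were vehicle for no effect and positive control for full effect; nearly all actives have a fitted effect of over 50% in size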
EPAC1 ag: EPAC1 (human) agonism. O95398. EPAC1 agonist qHTS, biochemical assay; response scale: 100% = response to 6.5 mM cAMP. Potency, µM (titrated, usually from 154 µM), for inactives: at the top dose activation, most hits filed as activators. 360,000 tested, 0.073% active. AID 720707; note: nearly all actives have a fitted effect of over 60% in size
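EPAC1 100 nM, Rap1B–BODIPY-GDP 250 nM, unlabeled GDP 50 uM; compound titration; 5 min RT; kinetic read ex480/em540 at 5-min intervals ×30 min; data normalized to 6.5 mM cAMP agonist control.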
USP1-UAF1 inh: blocks the human USP1/UAF1 deubiquitinase complex. recombinant USP1/UAF1, Ub-Rhodamine cleavage fluorescence. Potency, µM (series often up to 57.1 µM), without a hit: at the highest dose activity change, negative = inhibition, usual class: inhibitors. 390,000 tested, 0.23% active; note: % is set by controls: 0 for no effect and ±100 for the full control effect; nearly all actives have a fitted effect of over 60% in size
Target sequence (O94782 whole entry, looked up): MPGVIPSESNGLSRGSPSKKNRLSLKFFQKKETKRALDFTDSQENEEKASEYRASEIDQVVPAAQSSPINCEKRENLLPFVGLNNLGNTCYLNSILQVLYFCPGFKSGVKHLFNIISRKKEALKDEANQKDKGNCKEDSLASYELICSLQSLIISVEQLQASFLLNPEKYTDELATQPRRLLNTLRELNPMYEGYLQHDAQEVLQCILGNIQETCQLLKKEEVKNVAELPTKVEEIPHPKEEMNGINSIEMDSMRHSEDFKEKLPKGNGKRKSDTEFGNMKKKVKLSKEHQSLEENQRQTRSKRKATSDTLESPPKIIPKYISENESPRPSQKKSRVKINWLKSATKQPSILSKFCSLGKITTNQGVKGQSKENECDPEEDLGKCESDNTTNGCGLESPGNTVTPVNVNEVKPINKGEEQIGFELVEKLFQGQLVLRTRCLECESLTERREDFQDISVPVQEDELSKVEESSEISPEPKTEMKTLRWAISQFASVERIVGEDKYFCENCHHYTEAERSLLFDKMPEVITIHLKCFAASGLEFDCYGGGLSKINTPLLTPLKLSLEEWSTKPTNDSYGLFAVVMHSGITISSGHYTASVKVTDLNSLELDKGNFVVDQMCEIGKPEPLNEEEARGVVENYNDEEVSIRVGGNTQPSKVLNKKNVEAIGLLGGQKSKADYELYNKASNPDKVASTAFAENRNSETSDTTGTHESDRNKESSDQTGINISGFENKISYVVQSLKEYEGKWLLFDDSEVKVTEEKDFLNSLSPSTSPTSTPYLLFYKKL
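USP1/UAF1 complex (1 nM) preincubated 15 min at room temperature with compound, then Ub-Rho substrate (150 nM final) added. Kinetic fluorescence at 480/540 nm over 6 reads at 60 s intervals; 50 mM HEPES pH 7.8, 0.5 mM EDTA, 0.1 mg/ml BSA, 1 mM TCEP, 0.01% Tween-20.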
BRCA1 expr up: activators of BRCA1 expression | MCF7-BRCA1-FFLuc reporter, luminescence, 48 h; response scale: scaled: vehicle 0%, 10 µM genistein 100% | Potency, µM (titrated, usually from 46.1 µM), without a hit: at the highest dose activation, usual class: activators | 380,000 tested, 1.1% active; note: nearly all actives have a fitted effect of over 80% in size
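First, MCF7-BRCA1-FFLuc cells (2000/well) attach for 2 h; next, compounds are pin-added and incubated 48 h at 37 °C; finally, luciferase reagent is added and luminescence read after 15 min.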
EPAC2 antagonist: blocks human EPAC2 exchange factor | Q8WZA2 | EPAC2 GEF exchange of Rap1B-BODIPY-GDP, fluorescence | Potency, µM (top dose mostly 114 µM), for inactives: top-dose activity, negative = inhibition, actives largely listed as inhibitors | 360,000 tested, 0.18% active | AID 720708; note: % is set by controls: 0 for no effect and ±100 for the full control effect; nearly all actives have a fitted effect of over 45% in size
EPAC2 agonist: EPAC2 (human) agonism; EPAC2 activation, biochemical qHTS; response scale: 100% = 6.5 mM cAMP response; 360,000 tested, 0.079% active; AID 720711; Potency, µM (series often up to 154 µM), inactives show at the highest dose activation, hits mostly activators; Q8WZA2; note: nearly all actives have a fitted effect of over 50% in size
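Guanine nucleotide exchange by EPAC2 is measured as reduced fluorescence of BODIPY-GDP once it is released from 250 nM Rap1B. Plates are read kinetically for 30 min at room temperature; results are scaled to 6.5 mM cAMP.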
* hit, by the source's call; ? = inconclusive; . = not tested or not shown; [ ] = dose if it differs, or a comment. Sampled rows, rich in hits. Any-hit rate of the full collection: about 1.4%. Calls come from the whole dose curve; as a rule, active = well fitted curve in the direction sought with a large enough effect; inconclusive = small, poorly fitted or top-dose-only effect, or another doubt; inactive = no such curve, though single readings can be large; an effect the other way counts as inactive or inconclusive. Potency is the fitted concentration of half-maximal effect.

SMILES	EPAC1 antagonist	EPAC1 ag	USP1-UAF1 inh	BRCA1 expr up	EPAC2 antagonist	EPAC2 agonist
CN(Cc1ccccc1)c1ncnc2c1cnn2-c1ccccc1	-1%	16%	-10%	?	-5%	24%
CC(Oc1ccc(Cl)cc1Cl)c1nc(-c2ccc(NC(=O)c3ccccn3)cc2)no1 (stereo not given)	7%	1%	2%	1.3µM*	0%	-1%
C/C(=N/NC(=O)c1ccc2c(c1)OCO2)c1cccc([N+](=O)[O-])c1	-22%	12%	-16%	5µM*	-11%	0%
O=C(CSc1ccccc1C(=O)O)c1ccc(Cl)cc1	0%	7%	?	10µM*	2%	9%
Cc1nn(C)c(C)c1CNC(=O)Nc1ccc(Cl)cc1	11%	-2%	-8%	6.3µM*	-1%	-7%
CCn1c(C)c(C(=O)O)c2cc(OC)c3ccccc3c21	8%	8%	-23%	9%	-11%	2%
Cc1c(Cl)cnc(NC(=O)COC(=O)c2ccc([N+](=O)[O-])s2)c1Cl	?	1%	18µM*	-18%	5%	-1%
CCC/C=N/Nc1nc2ccccc2s1	-1%	-5%	-15%	57%	-22%	4%
CC(=O)c1cc(O)c2ccccc2c1O	-24%	-3%	?	-40%	-5%	4%
Cc1ccc(NC(=O)NNS(=O)(=O)c2ccc(Br)cc2)cc1	-8%	6%	11%	-2%	-5%	15%
Cc1cc(C)cc(OCCn2nnc3ccccc32)c1	8%	2%	-17%	11µM*	-29%	4%
CCn1c(SCC(=O)N(C)CC(=O)Nc2ccc(OC)cc2)nnc1-c1ccco1	-7%	-1%	-9%	4%	5%	-14%
CC1CN(S(=O)(=O)c2cccc(C(=O)Nc3ccccc3N3CCCCC3)c2)CC(C)O1 (stereo not given)	-30%	10%	-24%	-53%	-5%	4%
COc1ccc2nc(/C=N/NC(=O)[C@@H]3CCCN3C(=O)OC(C)(C)C)ccc2c1	12%	4%	-11%	7.1µM*	-11%	-5%
O=C(NCc1ccc(Cl)cc1)C1CCN(C(=O)Cc2ccccc2)CC1	3%	-4%	-17%	1%	2%	-6%
O=C(Nc1ccon1)c1sc2cc(F)ccc2c1Cl	6%	-3%	-3%	15%	-1%	-7%
COc1ccc2c(CC(=O)N3CCc4ccccc43)coc2c1	-6%	4%	-5%	3.5µM*	-5%	19%
Cc1ccc(CSc2ccc(-c3ccco3)nn2)cc1	-5%	-9%	-18%	3.5µM*	-1%	6%
CCc1ccc(N=c2c([N+](=O)[O-])nn(-c3ccc4c(c3)OCCO4)n2O)cc1	-9%	10%	-14%	4µM*	2%	10%
NS(=O)(=O)c1ccc(CCNc2ccn3nc(-c4ccc(OCCN5CCOCC5)cc4)cc3n2)cc1	-6%	4%	.	12%	12%	10%
Cc1cnc(NC(=O)c2ccc3c(c2)OCCO3)s1	-14%	3%	-24%	?	6%	8%
CC(/C=N/N1CCN(c2ccccc2)CC1)=C\c1ccco1	4%	11%	-14%	6.3µM*	-1%	10%
CN(c1nc(-c2ccc(Br)cc2)cs1)C1CCS(=O)(=O)C1 (stereo not given)	-6%	4%	?	11µM*	-5%	14%
Cc1cccc(NC(=O)CSc2nnc(-c3ccccc3C)o2)c1	-2%	-1%	-23%	13µM*	-2%	-1%
OC1C2CCC(C2)C1CN1CCOCC1 (stereo not given)	0%	5%	-26%	0%	5%	19%
SMILES	EPAC1 antagonist	EPAC1 ag	USP1-UAF1 inh	BRCA1 expr up	EPAC2 antagonist	EPAC2 agonist
CN(C)c1ccc(/C=C2\C=Cc3ccccc32)cc1	.	.	.	3.5µM*	.	.
C/C(=N/OCc1ccc(Br)cc1)c1ccccn1	6%	3%	-16%	3.5µM*	-1%	2%
c1ccc(NC2=Nc3ccccc3CS2)cc1	-10%	11%	-12%	3.5µM*	3%	10%
COc1ccc(CCNC(=O)Cn2cc(S(=O)(=O)Cc3cccc(Cl)c3)c3ccccc32)cc1OC	.	.	-17%	.	.	.
CN1C(=O)/C(=C/c2coc3ccc(O)cc3c2=O)SC1=S	0%	4%	2%	-2%	3%	5%
Cc1cc(C)nc(CCNC(=O)c2cc(COc3ccccc3)on2)n1	-12%	-12%	-26%	7.9µM*	3%	-2%
CC(C)OP(=O)(OC(C)C)C1(NS(=O)(=O)c2ccc(Cl)cc2)C=C(Cl)C(=O)C(Cl)=C1	-20%	-19%	-19%	-15%	40µM*	1%
Cc1cc(O)c(C(C)C)cc1N=Cc1ccc([N+](=O)[O-])cc1	16%	3%	?	-23%	3%	7%
COc1ccc(CNc2nc(-c3ccccc3)nn2C(=O)c2cccs2)cc1	-7%	8%	0%	44%	-3%	1%
O=C(CN1C(=O)CCC1=O)c1ccc(-c2ccccc2)cc1	11%	1%	-23%	13µM*	20%	1%
Cc1cc(C)cc(NS(=O)(=O)c2c(C)[nH]c(=O)[nH]c2=O)c1	6%	-7%	-8%	-5%	1%	2%
O=C(CNc1ccccc1)N/N=C/c1ccc2c(c1)OCO2	1%	-8%	-23%	23%	1%[57.1 µM]	6%
O=C(NC(=S)Nc1cccc([N+](=O)[O-])c1)c1ccco1	-8%	3%	-3%	84%	1%	8%
O=C(O)c1cccc(NC(=S)NC(=O)c2ccc(-c3ccc(Cl)cc3)o2)c1	?	4%	-7%	11µM*	?	23%
CC1CCc2c(C(=O)Nc3ccccn3)csc2C1 (stereo not given)	-33%	12%	-9%	?	-17%	10%
Cc1cccc2sc(NC(=O)C3CCN(C(=O)c4ccco4)CC3)nc12	-13%	5%	-10%	-28%	-6%	9%
NC(=O)c1cccnc1Nc1cccc(F)c1	-1%	-4%	6%	-1%	?	0%
COc1cc2c(cc1N)-c1ccc(N)cc1C2=O	10%	3%	-33%	10µM*	-10%	2%
COc1ccccc1OCc1cc(C(=O)N2CCN(C)C(c3ccccc3)C2)no1 (stereo not given)	-16%	13%	-7%	10µM*	-9%	10%
Cc1cccc(CC(=O)NCC2CCCCC2)c1	-4%	-6%	-3%	10µM*	-5%	1%
COc1ccc(-n2c(C)cc(C(=O)CN3C(=O)c4ccccc4C3=O)c2C)cc1	-3%	4%	-19%	-19%	1%	19%
COc1ccccc1NC(=O)Nc1nnc(CC(=O)Nc2ccccc2C)s1	18%	-8%	-22%	-10%	14%	2%

From PubChem
